# Assay outcomes from PubChem.
# Compounds with a hit are over-represented: about 4.1% of the library has one in this group of screens.
# hcDAF-12 act = activators of H. contortus DAF-12 nuclear receptor; AID 652067; HEK293 hcDAF-12 lit1-tk-luc reporter, luminescence; 0% DMSO, 100% Δ7-dafachronic acid; activation, % at 6.8 µM; 370,000 compounds, 1.4% hits;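 active = activation above the mean of all tested compounds plus 3 SD, cut at about 5.5% in these data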
# DAX1 inh-1 = DAX1 (NR0B1) inhibition, primary screen. inhibition, % at 6.8 µM. HEK293T StAR-luciferase reporter, SF-1/DAX-1 repression relief. 370,000 compounds, 1.1% hits;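 active = inhibition above the mean over all tested compounds plus 3 SD, cut at about 3.6% in these data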;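 note: higher inhibition means more luminescence from relief of DAX-1 repression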
# ssDAF12 agonist = activators of S. stercoralis DAF-12 nuclear receptor. HEK293 ssDAF-12/GRIP1 lit1-tk-luc reporter, luminescence; % of 3 µM dafachronic acid response. activation, % at 6.8 µM. 370,000 compounds, 1% hits. AID 652126;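 active = activation above the mean over all tested compounds plus 3 SD, cut at about 0.9% in these data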
# DAX1 inh-2 = inhibitors of human orphan nuclear receptor DAX1 (NR0B1); P51843; 340,000 compounds, 0.99% hits; AID 504766; inhibition, % at 6.75 µM; HEK293 Gal4-DAX1 luciferase reporter, luminescence;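 active = inhibition above the mean over all tested compounds plus 3 SD, cut at about 4.2% in these data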;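 note: inhibition shows as a rise in luminescence from relieved DAX1 repression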
# hgDAF-12 ag = activates the H. glycines DAF-12 receptor ligand-binding domain; activation, % at 6.8 µM; 370,000 compounds, 1.8% hits; HEK293 GAL4-hgDAF12 UAS-luciferase reporter, agonist luminescence; normalized to butyrate control;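 active = activation above a cutoff set at the mean of all screened compounds plus 3 SD, cut at about 10% in these data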
# LXRb hcDAF ctr = counter-screen for hcDAF-12 agonists: agonists of human LXR-beta. activation, % at 6.8 µM. 3,400 tested, under 10 active. HEK293 Gal4-LXR tk-luc reporter, luminescence, 24 h; normalized: DMSO 0%, positive control 100%. shares compounds with hcDAF-12 act;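 active = mean percent activation of the reporter above a cutoff set as the average over tested compounds plus their standard deviation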
# Target sequence (P55055 whole entry, looked up, the tested form may be a part): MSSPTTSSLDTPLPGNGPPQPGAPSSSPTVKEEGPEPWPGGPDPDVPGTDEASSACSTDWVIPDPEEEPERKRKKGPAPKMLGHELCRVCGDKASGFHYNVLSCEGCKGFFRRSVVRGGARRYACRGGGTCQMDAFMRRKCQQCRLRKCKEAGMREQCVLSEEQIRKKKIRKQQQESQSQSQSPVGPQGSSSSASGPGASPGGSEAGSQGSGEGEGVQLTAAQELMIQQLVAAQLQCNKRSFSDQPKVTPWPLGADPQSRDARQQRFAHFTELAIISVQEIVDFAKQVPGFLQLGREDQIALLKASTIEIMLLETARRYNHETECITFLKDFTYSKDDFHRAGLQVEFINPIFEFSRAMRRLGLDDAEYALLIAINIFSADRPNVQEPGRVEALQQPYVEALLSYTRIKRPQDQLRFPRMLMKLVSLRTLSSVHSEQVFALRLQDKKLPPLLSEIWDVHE
# hcDAF12 conf = hcDAF-12 agonism, confirmation assay | 3,400 compounds, 61% hits | AID 743032 | activation, % at 6.8 µM | shares compounds with hcDAF-12 act | HEK293 hcDAF-12 lit1-tk-luc reporter, luminescence; % of Δ7-dafachronic acid response;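 active = mean activation across triplicate tests above the threshold derived from the earlier primary screen, cut at about 5.5% in these data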
# hgDAF12 conf = hgDAF-12 agonism, confirmation assay | shares compounds with hgDAF-12 ag | HEK293 GAL4-hgDAF12 luciferase reporter, agonist mode; percent of butyrate response | activation, % at 6.8 µM | 3,300 compounds, 80% hits;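 active = mean activation over triplicate wells above the hit cutoff derived from the earlier primary screen, cut at about 11% in these data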
# LXRb DAF12 ctr = counter-screen for DAF-12 agonists: agonists of human LXR-beta; HEK293 Gal4-LXR luciferase reporter, 24 h; 3,300 tested, under 10 active; shares compounds with hgDAF-12 ag; activation, % at 6.8 µM;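 active = mean activation of the triplicate above a set limit carried over from the primary screen, none filed active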
# A number is an active result; - = inactive; . = no result shown.
SMILES,hcDAF-12 act,DAX1 inh-1,ssDAF12 agonist,DAX1 inh-2,hgDAF-12 ag,LXRb hcDAF ctr,hcDAF12 conf,hgDAF12 conf,LXRb DAF12 ctr
COc1ccc(S(=O)(=O)NCc2ccco2)cc1C(=O)N1CCOCC1,-,-,-,-,-,.,.,.,.
Cc1nc(-c2coc3cc(O)c(C)cc3c2=O)cs1,10,-,-,-,13,-,10.0,15,-
COc1ccc(Cc2c(-c3cccc(Cl)c3)nc3c(C)cc(Br)cn23)c(C)c1,-,-,-,.,-,.,.,.,.
Cc1ccc(C(=O)NCC(=O)Nc2ccc3c(c2)CCC3)cc1C,-,-,-,-,-,.,.,.,.
c1ccc(Nc2scc(-c3ccccc3)[n+]2Cc2ccco2)cc1,7.3,-,-,5.1,14,-,-,16,-
CN(C)Cc1c(-c2ccc(Cl)cc2)nc2ccccn12,-,-,-,5.4,18,.,.,-,-
Cc1cccc(C(=O)n2c(=S)nc3cc(C)ccn32)c1,6.6,3.7,-,4.6,16,-,6.6,13,-
Nc1[nH]c(C(=O)c2ccccc2)c(-c2ccccc2C(F)(F)F)c1C(=O)c1c[nH]c2ccccc12,-,-,-,.,-,.,.,.,.
O=C(NCc1ccccc1)c1noc2c1CCCCC2,-,-,-,-,15.5,.,.,13.0,-
Cc1ccc(S(=O)(=O)Nc2nc(-c3ccccc3)cs2)cc1,-,-,-,-,-,.,.,.,.
O=C(Nc1ccccc1C(=O)Nc1ccccc1)c1ccccc1Br,-,-,-,-,-,.,.,.,.
COC(=O)c1sccc1NC(=O)c1ccc2c(c1)OCO2,-,-,-,-,-,.,.,.,.
COc1ccc(NC(=O)c2cc3ccccc3cc2OC)cc1,12,-,3.2,-,15,-,12,17,-
c1ccc(N2CCN(c3cnc4ccccc4n3)CC2)cc1,7.0,-,-,-,15,-,-,20,-
O=C(NCC(c1ccccc1)c1ccccc1)[C@H](Cc1ccccc1)NC1(C(=O)NC2CCCCC2)CCCC1,-,.,-,.,-,.,.,.,.
O=C(Nc1ccc2c(c1)OCO2)N1CCN(Cc2ccco2)CC1,-,-,-,-,20.3,.,.,13.8,-
C#CCNC(=O)C[C@H]1C[C@@]2(C(=O)OC)C(=C[C@H](COCc3ccccc3)O[C@@H]2C)N(Cc2ccc(Cl)cc2Cl)C1=O,-,-,-,.,-,.,.,.,.
O=C(C1CCN(Cc2ccc(OCc3ccccc3)cc2)CC1)N1CCCC1,-,-,-,-,-,.,.,.,.
Cc1ccc(Nc2nc(-c3ccccc3)cs2)nc1,19,3.7,1.9,-,13,-,17,23,-
CC12COC3(C(=O)Nc4ccc5ccccc5c4)CC1CCC32C (stereo not drawn),7.3,-,1.9,-,19,-,6.9,16,-
Cc1ccc(C=Nn2c(-c3n[nH]c4c3CCC4)n[nH]c2=S)s1,-,-,-,.,-,.,.,.,.
O=C(COC(=O)COc1ccccc1[N+](=O)[O-])Nc1ccccc1Br,-,-,-,-,-,.,.,.,.
O=C(NC(=S)Nc1ccccc1N1CCCCC1)c1ccccc1,-,-,-,-,-,.,.,.,.
Cc1ccc2nc(-c3ccccn3)oc2c1,12,-,2.8,-,14,-,15,24,-
Cc1ccc(Nc2nc(-c3cccs3)cs2)nc1,13,4.0,-,-,15,-,14,-,-
SMILES,hcDAF-12 act,DAX1 inh-1,ssDAF12 agonist,DAX1 inh-2,hgDAF-12 ag,LXRb hcDAF ctr,hcDAF12 conf,hgDAF12 conf,LXRb DAF12 ctr
Cc1ccc(NC(=O)c2ccc(CSc3nnc(C)s3)cc2)cc1,-,-,-,-,16.1,.,.,13.8,-
CCOc1ccc(-c2cc(C(=O)NN)[nH]n2)cc1,6.8,-,-,-,16,-,-,-,-
COc1ccc(-c2cc(C(=O)NN=Cc3ccccc3[N+](=O)[O-])[nH]n2)cc1,-,-,-,.,-,.,.,.,.
CCn1c(SCc2ccc(C(C)(C)C)cc2)nnc1-c1ccc(C(C)(C)C)cc1,-,-,-,.,-,.,.,.,.
Cc1cc(-c2nc3cccnc3s2)ccc1NS(=O)(=O)c1cccs1,6.5,4.4,-,-,14,.,.,13,-
COc1c(O)ccc(/C=N/NC(=O)c2ccc3c(c2)OCCO3)c1[N+](=O)[O-],-,-,-,-,14.9,.,.,-,-
COc1cc(-n2c(C)nc3cc(C(=O)N4CCCCC4)ccc32)cc(OC)c1OC,-,-,-,.,-,.,.,.,.
COc1cc2ccccc2cc1C(=O)Nc1ccccc1Cl,12,-,2.2,4.8,16,-,15,20,-
O=C(CSc1ccccc1)NCCc1ccc(F)cc1,-,-,-,-,-,.,.,.,.
Nc1ccc2nn(-c3ccc(F)cc3)nc2c1,14,-,2.3,4.3,16,-,-,16,-
CCc1nnc(NC(=O)c2ccc3ccccc3n2)s1,13,3.9,2.6,-,14,-,15,18,-
O=C(Cn1cnc2ccccc2c1=O)Nc1ccc2c(c1)OCCO2,-,-,-,-,17,.,.,14,-
Cc1nn(-c2ccccc2)c(C)c1/C=N\N1CCN(Cc2ccccc2Cl)CC1,-,-,-,.,-,.,.,.,.
CCOc1cc(/C=N/N=C2/NC(=O)C(CC(=O)O)S2)ccc1OCc1ccc(Cl)cc1Cl (stereo not drawn),.,.,.,-,.,.,.,.,.
CCOC(=O)[C@@]12CCC3=C1N(CCC3)C(=O)[C@H](CC(=O)N1CCOCC1)C2,-,-,-,.,-,.,.,.,.
CCCCOCCCNC(=O)C[C@H]1C[C@@]2(C(=O)OC)C(=C[C@H](COCc3ccccc3)O[C@@H]2C)N(CCC2=CCCCC2)C1=O,-,-,-,.,-,.,.,.,.
COc1cc(/C=N/O)ccc1OCc1ccc(Cl)cc1,7.9,4.0,-,.,19,-,5.7,15,-
N/C(=N\OC(=O)c1cccc2ccccc12)c1cccnc1,12,-,1.6,-,14,-,9.0,12,-
Cc1[nH]c2ccccc2c1CC(=O)Nc1ccc(Oc2cccnc2)cc1,-,-,-,.,-,.,.,.,.
C=C(c1ccccc1)c1ccc(N(C)C)cc1,-,-,-,-,-,.,.,.,.
COC(=O)c1ccc2nc(-c3cccc(Br)c3)c(Cc3cccc(Cl)c3)n2c1,-,-,-,.,-,.,.,.,.
CCc1ccc(-c2cnc3ccccc3n2)cc1NC(=O)CNC(=O)c1ccccc1,13,-,1.1,-,19,-,6.6,-,-
